Experimental findings from ChEMBL document CHEMBL1201862, “PubChem BioAssay data set” (2004) are described below.

In all, about 58,000 sequences went through this assay and about 4,000 (6.9%) were called active. Rule as the data show it: active = GI50 up to about 1.1 µM and inactive = higher. Not all results are given here. Entries with a potency or affinity are not part of this list.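 The compound was tested at five concentrations on cells cultured in 96-well plates, with a 48-hour exposure period. At the GI50, growth is halved.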

This assay relates to KM12. Briefly: NCI tumour cell line growth inhibition, 48 h.
In the case of “[Bis(aminomethyl)pentamethylenesilane]dichloropaltinum(II), CHEMBL2146202”, the GI50 is 5.56 µM. The substance “[Bis(aminomethyl)tetramethylenesilane]dichloropaltinum(II), CHEMBL2146205” had a GI50 of 78 µM. In the case of “mu-(1,7-nanodiamine-N,N')bis-(cis-aminedichloroplatimum (II)), CHEMBL2146215” it was 97.1 µM. In the case of “[Bis(aminomethyl)pentamethylenesilane]tetrachloropaltinum(IV), CHEMBL2146204” it was 4.12 µM. Under “[Bis(aminomethyl)ethylmethylsilane]tetrachloroplatinum(IV), CHEMBL2146192” stands 3.89 µM; under “[Bis(aminomethyl)diethylsilane]tetrachloroplatinum(IV), CHEMBL2146203”, 8.85 µM.

For the substance “[Bis(aminomethyl)dimethylsilane]dichloroplatinum (II), CHEMBL2146201”, the GI50 was more than 100 µM. Under CISPLATIN, CHEMBL11359 stands 10 µM; under “[Bis(aminomethyl)dimethylsilane]tetrachloroplatinum(IV), CHEMBL2146190”, 18.1 µM. “[Bis(aminomethyl)tetramethylenesilane]tetrachloropaltinum(IV), CHEMBL2146189” displayed a GI50 of 14.8 µM.

Substance “cis-Bis[[(trimethylsilyl)methyl]amino]tetrachloroplatinum(IV), CHEMBL2146191” came in with a GI50 of 9.66 µM.
